In PubChem BioAssay (EPA / NIEHS):
The source made the active and inactive calls. Rule for the calls: active = hit-call score of the fitted dose curve at least 0.9, where 1 is the maximum; inactive = score below 0.9.

Assay: ATG_AP_1_CIS: Attagene CIS-FACTORIAL HepG2 Assay for human Activator Protein 1 (AP-1) (AID 2282931)
Details: HepG2 Attagene cis-factorial AP-1 reporter mRNA; actives raise or lower the signal
Method in brief: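 Reporter transcripts were measured 24 h after dosing by RT-PCR and capillary electrophoresis of fluorescent fragments. Cells: HepG2 carrying transfected cis-regulated reporter constructs reading endogenous factor activity. Gain or loss fitted against DMSO.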

SMILES	outcome	AC50
C=CC(=O)OCC(CO)(COCC(COC(=O)C=C)(COC(=O)C=C)COC(=O)C=C)COC(=O)C=C	inactive	
FC(F)(F)C(F)(F)C(F)(F)Br	inactive	
COCC1CCC(CO)CC1 (configuration not stated)	inactive	
C=COC(=O)C(C)(C)CCCCCC	inactive	
CCCCc1ccc2ccccc2c1S(=O)(=O)O	inactive	
C=Cc1ccc(O)c(OC)c1	inactive	
FC(F)=C(F)C(F)(F)C(F)(F)C(F)(F)C(F)F	inactive	
NS(=O)(=O)O	inactive	
O=C1c2ccc(O)c(O)c2C(=O)c2c(O)ccc(O)c21		50 µM (active)
CCOC(=O)CN[C@@H](C(=O)N1CC[C@H]1C(=O)NCc1ccc(/C(N)=N/O)cc1)C1CCCCC1	inactive	
CC(C)CCOCCC(C)C	inactive	
C=CC(=C)CC/C=C(\C)CCC=C(C)C	inactive	
Cc1ccc(N=Nc2c(O)ccc3ccccc23)c(C)c1		5.87 µM (active)
C=CC(=O)OCCN(CC)CC		178 µM (active)
Cc1ccc(S(=O)(=O)O)cc1	inactive	
CCCCCCCCCCCCOC(=O)c1cc(O)c(O)c(O)c1		11.1 µM (active)
CCCCCCCCCCCCCCCC(=O)OC	inactive	
CC1CCC(CO)CC1 (configuration not stated)	inactive	
CCCCCC(C)OC(=O)COc1ccc(Cl)c2cccnc12 (configuration not stated)	inactive	

SMILES	outcome	AC50
FC(F)(F)N1C(F)(F)C(F)(F)OC(F)(F)C1(F)F	inactive	
C/C=C/C(=O)C1=C(C)CCCC1(C)C		27.6 µM (active)
CCc1ccccc1O	inactive	
CNNCc1ccc(C(=O)NC(C)C)cc1	inactive	
CCCCCCCCCCCC[N+](C)(C)CCCCCCCCCCCC	inactive	
Cc1cc(=O)oc2cc(O)ccc12	inactive	
Clc1ccc2c(Cl)ccnc2c1	inactive	
CCCCCCCCCCCCCC[n+]1ccccc1		0.252 µM (active)
O=C(C=C(O)C(F)(F)F)C(F)(F)F	inactive	
Cc1cccc2c1ccc1ccccc12	inactive	
CCCCCCCCC1CCC(=O)O1 (configuration not stated)	inactive	
c1ccc(CNc2ncnc3c2ncn3C2CCCCO2)cc1 (configuration not stated)	inactive	
CCOC(OCC)C(=O)c1ccccc1	inactive	
C[N+](C)(CCCNS(=O)(=O)CCC(F)(F)C(F)(F)C(F)(F)C(F)(F)C(F)(F)C(F)(F)F)CC(=O)[O-]		0.00657 µM (active)
Nc1ccn([C@@H]2O[C@H](CO)[C@@H](O)C2O)c(=O)n1 (some centres not stated)	inactive	
CC(C)(C)C1CCCCC1O (configuration not stated)	inactive	
Cc1cncc(C)c1	inactive	
CC(=O)CC(C)C	inactive	

Assay: ATG_AP_2_CIS: Attagene CIS-FACTORIAL HepG2 Assay for human Activator Protein 2 (AP-2) (AID 2282932)
Details: HepG2 AP-2 cis-reporter, Attagene transcription factor profiling; AC50: actives raise or lower the signal unless noted; outcome: actives raise or lower the signal unless noted
Method in brief: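 Step one: transient transfection of HepG2 with reporter transcription units. Step two: 24 h chemical exposure. Step three: RNA extraction, RT-PCR, labelled fragment analysis by capillary electrophoresis; DMSO serves as baseline.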

SMILES	outcome	AC50
C=CC(=O)OCC(CO)(COCC(COC(=O)C=C)(COC(=O)C=C)COC(=O)C=C)COC(=O)C=C	inactive	
FC(F)(F)C(F)(F)C(F)(F)Br	inactive	
COCC1CCC(CO)CC1 (configuration not stated)	inactive	
C=COC(=O)C(C)(C)CCCCCC	inactive	
C=Cc1ccc(O)c(OC)c1	inactive	
NS(=O)(=O)O	inactive	
O=C1c2ccc(O)c(O)c2C(=O)c2c(O)ccc(O)c21	inactive	
CCOC(=O)CN[C@@H](C(=O)N1CC[C@H]1C(=O)NCc1ccc(/C(N)=N/O)cc1)C1CCCCC1	inactive	
CC(C)CCOCCC(C)C	inactive	
C=CC(=C)CC/C=C(\C)CCC=C(C)C	inactive	
Cc1ccc(N=Nc2c(O)ccc3ccccc23)c(C)c1	inactive	
C=CC(=O)OCCN(CC)CC	inactive	
Cc1ccc(S(=O)(=O)O)cc1	inactive	
CCCCCCCCCCCCOC(=O)c1cc(O)c(O)c(O)c1	inactive	
CCCCCCCCCCCCCCCC(=O)OC	inactive	
CC1CCC(CO)CC1 (configuration not stated)	inactive	
CCCCCC(C)OC(=O)COc1ccc(Cl)c2cccnc12 (configuration not stated)	inactive	

SMILES	outcome	AC50
FC(F)(F)N1C(F)(F)C(F)(F)OC(F)(F)C1(F)F	inactive	
C/C=C/C(=O)C1=C(C)CCCC1(C)C	inactive	
CCc1ccccc1O	inactive	
CNNCc1ccc(C(=O)NC(C)C)cc1	inactive	
CCCCCCCCCCCC[N+](C)(C)CCCCCCCCCCCC		168 µM (active)
Cc1cc(=O)oc2cc(O)ccc12	inactive	
Clc1ccc2c(Cl)ccnc2c1	inactive	
CCCCCCCCCCCCCC[n+]1ccccc1		19.8 µM (active)
Cc1cccc2c1ccc1ccccc12	inactive	
CCCCCCCCC1CCC(=O)O1 (configuration not stated)	inactive	
c1ccc(CNc2ncnc3c2ncn3C2CCCCO2)cc1 (configuration not stated)	inactive	
CCOC(OCC)C(=O)c1ccccc1	inactive	
C[N+](C)(CCCNS(=O)(=O)CCC(F)(F)C(F)(F)C(F)(F)C(F)(F)C(F)(F)C(F)(F)F)CC(=O)[O-]	inactive	
CC(C)(C)C1CCCCC1O (configuration not stated)	inactive	
Cc1cncc(C)c1	inactive	
CC(=O)CC(C)C	inactive	

Assay: ATG_BRE_CIS: Attagene CIS-FACTORIAL HepG2 Assay for human Bone Morphogenetic Protein (BMP) Response Element (BRE) (AID 2282933)
Details: HepG2 BMP response element reporter, Attagene transcription factor profiling; actives raise or lower the signal
Method in brief: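 HepG2 cells transiently transfected with CIS reporter units (endogenous TF activity, BMP response element), dosed 24 h. Reporter mRNA quantified by RT-PCR, fluorescent labelling and capillary electrophoresis; bidirectional fit vs DMSO baseline.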

SMILES	outcome	AC50
C=CC(=O)OCC(CO)(COCC(COC(=O)C=C)(COC(=O)C=C)COC(=O)C=C)COC(=O)C=C	inactive	
FC(F)(F)C(F)(F)C(F)(F)Br	inactive	
COCC1CCC(CO)CC1 (configuration not stated)	inactive	
C=COC(=O)C(C)(C)CCCCCC	inactive	
CCCCc1ccc2ccccc2c1S(=O)(=O)O	inactive	
C=Cc1ccc(O)c(OC)c1	inactive	
FC(F)=C(F)C(F)(F)C(F)(F)C(F)(F)C(F)F	inactive	
NS(=O)(=O)O	inactive	
O=C1c2ccc(O)c(O)c2C(=O)c2c(O)ccc(O)c21	inactive	
CCOC(=O)CN[C@@H](C(=O)N1CC[C@H]1C(=O)NCc1ccc(/C(N)=N/O)cc1)C1CCCCC1	inactive	
CC(C)CCOCCC(C)C	inactive	
C=CC(=C)CC/C=C(\C)CCC=C(C)C	inactive	
Cc1ccc(N=Nc2c(O)ccc3ccccc23)c(C)c1	inactive	
C=CC(=O)OCCN(CC)CC	inactive	
Cc1ccc(S(=O)(=O)O)cc1	inactive	
CCCCCCCCCCCCOC(=O)c1cc(O)c(O)c(O)c1	inactive	
CCCCCCCCCCCCCCCC(=O)OC	inactive	
CC1CCC(CO)CC1 (configuration not stated)	inactive	
CCCCCC(C)OC(=O)COc1ccc(Cl)c2cccnc12 (configuration not stated)	inactive	

SMILES	outcome	AC50
FC(F)(F)N1C(F)(F)C(F)(F)OC(F)(F)C1(F)F	inactive	
C/C=C/C(=O)C1=C(C)CCCC1(C)C		27.3 µM (active)
CCc1ccccc1O	inactive	
CNNCc1ccc(C(=O)NC(C)C)cc1	inactive	
CCCCCCCCCCCC[N+](C)(C)CCCCCCCCCCCC	inactive	
Cc1cc(=O)oc2cc(O)ccc12	inactive	
Clc1ccc2c(Cl)ccnc2c1		65.6 µM (active)
CCCCCCCCCCCCCC[n+]1ccccc1		1.22 µM (active)
O=C(C=C(O)C(F)(F)F)C(F)(F)F	inactive	
Cc1cccc2c1ccc1ccccc12	inactive	
CCCCCCCCC1CCC(=O)O1 (configuration not stated)	inactive	
c1ccc(CNc2ncnc3c2ncn3C2CCCCO2)cc1 (configuration not stated)	inactive	
CCOC(OCC)C(=O)c1ccccc1	inactive	
C[N+](C)(CCCNS(=O)(=O)CCC(F)(F)C(F)(F)C(F)(F)C(F)(F)C(F)(F)C(F)(F)F)CC(=O)[O-]	inactive	
Nc1ccn([C@@H]2O[C@H](CO)[C@@H](O)C2O)c(=O)n1 (some centres not stated)	inactive	
CC(C)(C)C1CCCCC1O (configuration not stated)	inactive	
Cc1cncc(C)c1	inactive	
CC(=O)CC(C)C	inactive	
